Measurements reported in PubChem BioAssay (Tox21).
Results filed as inconclusive are left out. Entries that show only a call come without a potency. The source made the active and inactive calls. Unless noted, the call rests on the fitted dose curve; in most records, active means well fitted curve in the direction sought with a large enough effect in the repeat runs; inconclusive means weak or mixed curves; inactive means no such curve, though single readings can be large; an effect the other way counts as inactive or inconclusive.

How the values were obtained:
[1] = qHTS assay to identify aromatase inhibitors - cell viability counter screen (AID 743084);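 further: cells stimulated with testosterone during compound exposure; nearly all actives have a fitted effect of over 55% in size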
[2] = molecular target: Aryl hydrocarbon receptor (Homo sapiens) (UniProt P35869); experiment: qHTS assay to identify small molecule that activate the aryl hydrocarbon receptor (AhR) signaling pathway (AID 743085); further: nearly all actives have a fitted effect of over 15% in size; further: potency means the concentration at half of the fitted maximal effect;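 on activation: HG2L7.5c1 human HepG2 liver cells with stably integrated DRE-driven firefly reporter; series mostly up to about 70 µM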
Method in brief: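 AhR agonist activity is inferred from enhanced light output of a DRE-controlled firefly luciferase reporter in HepG2 cells, measured with ONE-Glo following 24 h treatment at 37C.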

[3] = qHTS assay to identify small molecule that activate the aryl hydrocarbon receptor (AhR) signaling pathway - cell viability counter screen (AID 743086);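 further: HepG2 liver cells carrying the AhR DRE luciferase reporter; series mostly up to about 70 µM; nearly all actives have a fitted effect of over 45% in size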
Method in brief: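 HepG2-AhR-luc (HG2L7.5c1) cells, 4000/well, treated 24 h at 37 C with compound; viability measured as CellTiter-Fluor fluorescence after 30 min in the same wells as the luciferase read.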

[4] = molecular target: Peroxisome proliferator-activated receptor gamma (Homo sapiens) (UniProt P37231); experiment: qHTS assay to identify small molecule agonists of the peroxisome proliferator-activated receptor gamma (PPARg) signaling pathway (AID 743094; active means well fitted activation curve with a large enough effect in the signal ratio in the repeat runs, not every such curve was filed as active; the % refers to the signal ratio)
Method in brief: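 GeneBLAzer PPARg UAS-bla HEK293H cells carrying a stably integrated beta-lactamase reporter were pre-incubated 5 h at 37C, then exposed to compounds in DMSO for 17 h at 37C; LiveBLAzer B/G FRET substrate was added for 1 h at room temperature and fluorescence read.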

[5] = qHTS assay to identify small molecule antagonists of the peroxisome proliferator-activated receptor gamma (PPARg) signaling pathway - cell viability counter screen (AID 743194); further: nearly all actives have a fitted effect of over 55% in size
Method in brief: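 Cytotoxicity counter screen in PPARg-bla HEK293H cells, same wells as reporter assay. Compounds plus 50 nM rosiglitazone (final) for 17 h at 37 C, then viability read by CellTiter-Glo luminescence.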

[6] = qHTS assay for small molecule agonists of the antioxidant response element (ARE) signaling pathway (AID 743202; active means well fitted activation curve with a large enough effect in the signal ratio in the repeat runs, not every such curve was filed as active; the % refers to the signal ratio; further: potency means the concentration at half of the fitted maximal effect)
Method in brief: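 ARE-bla HepG2 cells (beta-lactamase reporter under the antioxidant response element), plated 5 hours, then exposed to compounds 16 hours at 37 C. LiveBLAzer B/G FRET substrate added for 2 hours at room temperature; fluorescence intensity read.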

[7] = qHTS assay for small molecule agonists of the antioxidant response element (ARE) signaling pathway - cell viability counter screen (AID 743203; calls by dose curve; further: nearly all actives have a fitted effect of over 55% in size)
Method in brief: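 CellSensor ARE-bla HepG2 cells, 2,000 per well, rested 5 hrs at 37C/5% CO2, then exposed to compound in DMSO for 16 hrs; viability read as CellTiter-Glo luminescence after 30 min at room temperature, in the reporter wells.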

[8] = qHTS assay for small molecule activators of the heat shock response signaling pathway - cell viability counter screen (AID 743209); further: nearly all actives have a fitted effect of over 50% in size
Method in brief: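 CellSensor HSE-bla HeLa cells, plated overnight at 37 C/5% CO2, were exposed to compounds in DMSO for 5 h at 37 C. Viability was then read in the same wells by CellTiter-Glo luminescence after 30 min at room temperature.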

[9] = qHTS assay for small molecule activators of the heat shock response signaling pathway (AID 743210; active means well fitted activation curve with a large enough effect in the signal ratio in the repeat runs, with a control signal flat, not every such curve was filed as active; the % refers to the signal ratio; further: series mostly up to about 63 µM)
Method in brief: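 HSE-bla HeLa cells (beta-lactamase reporter under heat shock response elements), plated overnight, then exposed to compounds 5 h at 37 C; LiveBLAzer B/G FRET substrate added, 2.5 h at room temperature, fluorescence intensity read.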

[10] = qHTS assay to identify small molecule agonists of the peroxisome proliferator-activated receptor delta (PPARd) signaling pathway - cell viability counter screen (AID 743211); further: nearly all actives have a fitted effect of over 55% in size
Method in brief: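 qHTS cell viability: PPARd-bla HEK293H; 17 h cpd, 37C; CellTiter-Glo, luminescence at 30 min RT.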

[11] = molecular target: Peroxisome proliferator-activated receptor delta (Homo sapiens) (UniProt Q03181); experiment: qHTS assay to identify small molecule agonists of the peroxisome proliferator-activated receptor delta (PPARd) signaling pathway (AID 743212; calls by dose curve)
Method in brief: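 GeneBLAzer UAS-bla HEK293H cells carrying a PPARδ construct were exposed to compounds at 37 °C. Beta-lactamase activity was read by FRET fluorescence after 2 h at room temperature with LiveBLAzer B/G substrate.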

[12] = qHTS assay to identify small molecule antagonists of the peroxisome proliferator-activated receptor delta (PPARd) signaling pathway - cell viability counter screen (AID 743213); further: nearly all actives have a fitted effect of over 50% in size
Method in brief: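 PPARd-bla HEK293H cells (3000/well) got compound plus 300 nM L165041 agonist for 17 h at 37 C. Viability in the same wells came from CellTiter-Glo luminescence after 30 min at room temperature.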

[13] = qHTS assay to identify small molecule agonists of the farnesoid-X-receptor (FXR) signaling pathway - cell viability counter screen (AID 743218); further: nearly all actives have a fitted effect of over 45% in size
Method in brief: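 FXR-UAS-bla HEK 293T cells, plated 5 h at 37 C, were exposed to compounds for 16 h at 37 C. CellTiter-Glo was then added to the same wells as the bla readout; luminescence read after 30 min at room temperature.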

[14] = molecular target: Bile acid receptor (Homo sapiens) (UniProt Q96RI1); experiment: qHTS assay to identify small molecule antagonists of the farnesoid-X-receptor (FXR) signaling pathway (AID 743217; active means well fitted inhibition curve with a large enough effect in the signal ratio in the repeat runs, not every such curve was filed as active; the % refers to the signal ratio)
Method in brief: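 FXR-UAS-bla HEK 293T cells pre-incubated 5 h at 37 °C, then exposed to compounds with chenodeoxycholic acid (50 uM final) for 16 h at 37 °C. Beta-lactamase reporter read by LiveBLAzer B/G FRET substrate fluorescence after 2 h at room temperature.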

[15] = molecular target: Bile acid receptor (Homo sapiens) (UniProt Q96RI1); experiment: qHTS assay to identify small molecule agonists of the farnesoid-X-receptor (FXR) signaling pathway (AID 743220; active means well fitted activation curve with a large enough effect in the signal ratio in the repeat runs, not every such curve was filed as active; the % refers to the signal ratio)
Method in brief: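 Beta-lactamase reporter under UAS control in GeneBLAzer FXR HEK 293T cells (5000/well) measured with LiveBLAzer FRET substrate after 2 h at room temperature. Compound exposure lasted 16 h at 37C.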

[16] = qHTS assay to identify small molecule antagonists of the farnesoid-X-receptor (FXR) signaling pathway - cell viability counter screen (AID 743221; active means well fitted cell-killing curve with a large enough effect in the repeat runs, not every such curve was filed as active; further: nearly all actives have a fitted effect of over 50% in size)
Method in brief: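 After a 5 h settling period, FXR-bla HEK 293T cells receive compound and chenodeoxycholic acid (50 uM final) and incubate 16 h at 37 C; CellTiter-Glo luminescence, read after 30 min at room temperature, reports cell viability.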

[17] = molecular target: Vitamin D3 receptor (Homo sapiens) (UniProt P11473); experiment: qHTS assay to identify small molecule agonists of the vitamin D receptor (VDR) signaling pathway (AID 743222; calls by dose curve)
Method in brief: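 VDR-bla cells were plated 4 h at 37C/5% CO2, then exposed to compounds in DMSO for 16 h. After LiveBLAzer B/G FRET substrate addition and 2 h at room temperature, beta-lactamase reporter fluorescence was read.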

[18] = molecular target: Peroxisome proliferator-activated receptor delta (Homo sapiens) (UniProt Q03181); experiment: qHTS assay to identify small molecule antagonists of the peroxisome proliferator-activated receptor delta (PPARd) signaling pathway (AID 743215; active means well fitted inhibition curve with a large enough effect in the signal ratio in the repeat runs, not every such curve was filed as active; the % refers to the signal ratio;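 further: cells stimulated with agonist L165041 at 300 nM final during compound exposure; series mostly up to about 62 µM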)
Method in brief: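 PPARd UAS-bla HEK293H cells were pre-incubated 5 h at 37 C, then given test compounds in DMSO plus agonist L165041 (300 nM final). After 17 h at 37 C, beta-lactamase FRET substrate was added; fluorescence read after 2 h at room temperature.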

[19] = molecular target: Vitamin D3 receptor (Homo sapiens) (UniProt P11473); experiment: qHTS assay to identify small molecule antagonists of the vitamin D receptor (VDR) signaling pathway (AID 743223; active means well fitted inhibition curve with a large enough effect in the signal ratio in the repeat runs, not every such curve was filed as active; the % refers to the signal ratio)
Method in brief: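 Reporter line VDR-bla; stimulus 1alpha,25-(OH)2 vitamin D3, 3 nM final; compound co-addition, 16 h 37C/5% CO2; LiveBLAzer B/G substrate 2 h RT; fluorescence intensity.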

[20] = molecular target: Peroxisome proliferator-activated receptor gamma (Homo sapiens) (UniProt P37231); experiment: qHTS assay to identify small molecule antagonists of the peroxisome proliferator-activated receptor gamma (PPARg) signaling pathway (AID 743191; calls by dose curve; further: series mostly up to about 63 µM; nearly all actives have a fitted effect of over 30% in size)
Method in brief: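 GeneBLAzer PPARg UAS-bla HEK293H cells, 5 h post-plating, exposed to compounds 17 h at 37C. LiveBLAzer B/G FRET substrate added for 1 h at room temperature; beta-lactamase reporter read by fluorescence intensity.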

Sequence of Bile acid receptor (Homo sapiens) (Q96RI1 whole entry, looked up): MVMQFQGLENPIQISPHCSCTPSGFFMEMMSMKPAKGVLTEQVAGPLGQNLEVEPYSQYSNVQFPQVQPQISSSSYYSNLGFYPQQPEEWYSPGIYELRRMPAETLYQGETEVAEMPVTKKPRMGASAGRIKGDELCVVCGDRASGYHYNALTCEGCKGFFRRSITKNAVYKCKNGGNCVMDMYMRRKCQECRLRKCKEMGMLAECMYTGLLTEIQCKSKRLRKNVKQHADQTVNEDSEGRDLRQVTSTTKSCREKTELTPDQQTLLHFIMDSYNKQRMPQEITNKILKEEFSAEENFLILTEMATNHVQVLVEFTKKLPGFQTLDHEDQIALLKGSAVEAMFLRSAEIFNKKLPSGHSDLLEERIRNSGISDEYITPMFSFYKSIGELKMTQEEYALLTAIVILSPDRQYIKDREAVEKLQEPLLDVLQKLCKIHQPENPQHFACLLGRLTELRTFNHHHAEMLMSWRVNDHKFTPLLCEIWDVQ
Sequence of Aryl hydrocarbon receptor (Homo sapiens) (P35869 whole entry, looked up): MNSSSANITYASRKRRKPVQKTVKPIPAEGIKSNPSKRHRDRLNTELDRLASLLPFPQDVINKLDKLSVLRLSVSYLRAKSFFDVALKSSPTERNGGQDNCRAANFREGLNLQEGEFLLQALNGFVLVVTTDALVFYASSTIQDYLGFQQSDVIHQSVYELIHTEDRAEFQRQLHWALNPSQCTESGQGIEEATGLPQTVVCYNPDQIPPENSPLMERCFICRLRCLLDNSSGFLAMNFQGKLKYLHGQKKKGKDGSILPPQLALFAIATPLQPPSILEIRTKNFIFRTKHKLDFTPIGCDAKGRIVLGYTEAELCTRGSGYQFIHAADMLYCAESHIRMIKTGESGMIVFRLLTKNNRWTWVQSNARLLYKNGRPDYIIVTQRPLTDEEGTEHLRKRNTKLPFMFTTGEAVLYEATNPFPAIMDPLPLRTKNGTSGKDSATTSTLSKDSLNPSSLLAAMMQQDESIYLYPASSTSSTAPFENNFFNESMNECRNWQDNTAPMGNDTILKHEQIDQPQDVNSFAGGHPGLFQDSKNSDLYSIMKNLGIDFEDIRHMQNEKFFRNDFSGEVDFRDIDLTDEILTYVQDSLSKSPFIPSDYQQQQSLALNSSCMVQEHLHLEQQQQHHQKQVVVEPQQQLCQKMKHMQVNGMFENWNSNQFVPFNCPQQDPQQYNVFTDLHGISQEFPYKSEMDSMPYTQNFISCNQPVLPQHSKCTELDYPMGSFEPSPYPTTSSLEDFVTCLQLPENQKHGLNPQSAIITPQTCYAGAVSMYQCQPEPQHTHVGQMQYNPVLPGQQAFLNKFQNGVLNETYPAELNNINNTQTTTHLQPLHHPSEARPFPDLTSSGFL
Sequence of Peroxisome proliferator-activated receptor delta (Homo sapiens) (Q03181 whole entry, looked up): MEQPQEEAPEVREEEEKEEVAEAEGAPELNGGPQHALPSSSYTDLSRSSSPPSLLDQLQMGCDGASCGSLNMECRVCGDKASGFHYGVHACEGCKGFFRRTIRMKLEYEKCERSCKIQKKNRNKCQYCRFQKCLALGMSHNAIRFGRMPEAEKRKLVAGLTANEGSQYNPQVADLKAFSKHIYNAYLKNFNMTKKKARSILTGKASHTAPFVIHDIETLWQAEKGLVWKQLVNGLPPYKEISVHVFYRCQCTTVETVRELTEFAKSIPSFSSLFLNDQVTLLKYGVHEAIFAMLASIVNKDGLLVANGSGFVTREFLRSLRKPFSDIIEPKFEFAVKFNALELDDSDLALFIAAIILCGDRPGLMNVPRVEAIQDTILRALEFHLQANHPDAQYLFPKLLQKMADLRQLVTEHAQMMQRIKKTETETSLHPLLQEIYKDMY
Sequence of Vitamin D3 receptor (Homo sapiens) (P11473 whole entry, looked up): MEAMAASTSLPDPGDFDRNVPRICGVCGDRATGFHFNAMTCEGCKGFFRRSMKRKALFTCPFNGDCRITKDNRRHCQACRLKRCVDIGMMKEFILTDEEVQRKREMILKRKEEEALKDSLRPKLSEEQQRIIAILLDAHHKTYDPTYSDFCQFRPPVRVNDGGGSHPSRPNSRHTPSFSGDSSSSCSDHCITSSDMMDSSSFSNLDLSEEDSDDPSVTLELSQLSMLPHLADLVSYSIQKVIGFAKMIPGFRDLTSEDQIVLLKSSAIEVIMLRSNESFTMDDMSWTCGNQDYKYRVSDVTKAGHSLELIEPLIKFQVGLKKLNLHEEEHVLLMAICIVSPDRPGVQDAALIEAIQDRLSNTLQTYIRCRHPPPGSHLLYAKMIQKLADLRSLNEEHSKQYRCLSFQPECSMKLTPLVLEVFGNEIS
Sequence of Peroxisome proliferator-activated receptor gamma (Homo sapiens) (P37231 whole entry, looked up): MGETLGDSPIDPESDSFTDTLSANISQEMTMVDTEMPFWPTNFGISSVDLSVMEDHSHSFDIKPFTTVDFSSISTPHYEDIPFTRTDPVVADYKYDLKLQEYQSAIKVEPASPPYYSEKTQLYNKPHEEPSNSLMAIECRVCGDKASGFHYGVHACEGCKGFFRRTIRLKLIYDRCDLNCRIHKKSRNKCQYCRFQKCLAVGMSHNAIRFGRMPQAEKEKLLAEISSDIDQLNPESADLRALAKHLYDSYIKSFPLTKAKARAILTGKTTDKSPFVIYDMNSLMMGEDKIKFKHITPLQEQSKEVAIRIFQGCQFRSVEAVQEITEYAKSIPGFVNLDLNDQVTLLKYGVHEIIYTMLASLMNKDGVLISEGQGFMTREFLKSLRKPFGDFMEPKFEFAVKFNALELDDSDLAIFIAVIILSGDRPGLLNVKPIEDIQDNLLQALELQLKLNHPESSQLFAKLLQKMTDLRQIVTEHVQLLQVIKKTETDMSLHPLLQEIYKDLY

Row | Structure (SMILES) | Potency [1] | Potency [2] | Potency [3] | Potency [4] | Potency [5] | Potency [6] | Potency [7] | outcome [8] | outcome [9] | Potency [10] | Potency [11] | Potency [12] | Potency [13] | outcome [14] | outcome [15] | Potency [16] | outcome [17] | outcome [18] | outcome [19] | Potency [20]
1 | CC(C)=CCC[C@H](C)CCO | inactive | inactive | inactive | inactive | inactive | inactive | inactive | inactive | inactive | inactive | inactive | inactive | inactive |  |  |  |  |  |  | 
2 | Cc1cc(C)n(CO)n1 | inactive | inactive | inactive | inactive | inactive | inactive | inactive | inactive | inactive | inactive | inactive | inactive | inactive | inactive | inactive | inactive | inactive |  |  | 
3 | CCOc1ccccc1O | inactive | inactive | inactive | inactive | inactive | inactive | inactive | inactive | inactive | inactive | inactive | inactive | inactive | inactive | inactive | inactive | inactive |  |  | 
4 | CCCCC(CC)COCCC#N (stereo unspecified) | inactive | inactive | inactive | inactive | inactive | inactive | inactive | inactive | inactive | inactive | inactive |  | inactive |  |  | inactive | inactive | inactive |  | 
5 | O=C(O)c1cc(C(=O)O)cc([N+](=O)[O-])c1 | inactive | inactive | inactive | inactive | inactive | inactive | inactive | inactive | inactive | inactive |  | inactive | inactive |  |  | inactive | inactive |  |  | 
6 | CCCCCCCCCCCCSCCOCCO | inactive | inactive | inactive | inactive | inactive | inactive | inactive | inactive | inactive | inactive |  |  | inactive | inactive | inactive |  |  |  |  | 
7 | CC(C)CC(C)(C)C | inactive | inactive | inactive | inactive | inactive | inactive | inactive | inactive | inactive | inactive | inactive | inactive | inactive |  |  | inactive | inactive | inactive | inactive | 
8 | CC(C)=CCCC(C)C=O (stereo unspecified) | inactive | inactive | inactive | inactive |  |  | inactive | inactive | inactive | inactive | inactive | inactive | inactive | inactive | inactive | inactive | inactive |  | inactive | inactive
9 | CC(C(=O)O)c1ccc2c(c1)Cc1cccnc1O2 (stereo unspecified) | inactive | inactive | inactive | inactive | inactive | inactive | inactive | inactive | inactive | inactive | inactive | inactive | inactive |  |  | inactive | inactive | inactive | inactive | 
10 | O=C(O)c1ccc(O)c(O)c1 | inactive | inactive | inactive | inactive | inactive | inactive | inactive | inactive | inactive | inactive | inactive |  | inactive |  |  | inactive |  | inactive |  | 
11 | COc1cc(CNC(=O)CCCC/C=C/C(C)C)ccc1O | inactive | inactive | inactive | inactive | inactive | 47.3 µM (active) | inactive |  | inactive | inactive |  | inactive | inactive |  | inactive |  |  | inactive | inactive | 
12 | CCc1ccc2c(c1)C(=O)c1ccccc1C2=O | inactive | 27.3 µM (active) | inactive | inactive | inactive | 34.4 µM (active) | inactive |  | inactive | inactive |  | inactive |  |  |  | inactive | inactive |  |  | 
13 | CCCCCCCCC(=O)OCC(C)OC(=O)CCCCCCCC (stereo unspecified) | inactive | inactive | inactive | inactive | inactive | inactive | inactive |  |  | inactive | inactive | inactive | inactive |  |  | inactive | inactive | inactive | inactive | 
14 | CC(C)Oc1ccccc1O | inactive | inactive | inactive | inactive | inactive | inactive | inactive | inactive | inactive | inactive | inactive | inactive | inactive |  |  | inactive |  | inactive |  | 
15 | CC(=O)Oc1cccc2c1C(=O)c1c(OC(C)=O)cc(C(=O)O)cc1C2=O | inactive | inactive | inactive | inactive | inactive | 15 µM (active) | inactive |  | inactive | inactive |  | inactive |  |  |  | inactive |  |  |  | 
